# Measurements from ChEMBL document CHEMBL3988442, “University of Dundee, Small-Polar-MMV Screening Library” (2021).
# The campaign covered roughly 48,000 compounds. About 13,000 (27%) showed an effect of 50% or more. The list shows a part of the results.
# System: Wolbachia pipientis
# Assay: Anti-Wolbachia Cell-Based Screen
# Assay type: functional
# Parameters: scale not given: in the data most compounds retested in dose-response had high values
# Conditions: 5 µM
row,SMILES,Percent Effect
1,CC(C)C(=O)N1CCc2c(CN(C)Cc3ccco3)cncc2C1.Cl.Cl,107%
2,CC(=O)N1CCC(c2ccnc(Nc3cc(C(F)(F)F)ccn3)n2)C1 (stereo not given),158.6%
3,CN1CCC(N(Cc2ccco2)S(=O)(=O)c2ccc(Br)cc2Cl)CC1,36.62%
4,COCCOc1ncccc1C(=O)Nc1ccc(-n2cncn2)c(F)c1,-9.189%
5,CC(C)(C)OC(=O)NC1CCC(NC(=O)c2ccc[nH]2)CC1 (stereo not given),-46.12%
6,CCOc1ccc(C(F)(F)F)cc1NCc1nc(C)c(C)o1,-3.649%
7,CCN(CC)CC(=O)NCc1cccnc1-n1cnc2ccccc21,-2.03%
8,COCCN(C(=O)c1ccccn1)c1nc2c(s1)CCc1c-2cnn1C,88.66%
9,Cc1ccc2c(n1)N(CCn1cccn1)CCN(C(=O)NC1CC1)C2.O=C(O)C(F)(F)F,12.45%
10,CN1[C@@H](C(=O)NCC2CC2)C[C@H]2CN(Cc3cccc(C#N)c3)C[C@H]21.O=C(O)C(F)(F)F.O=C(O)C(F)(F)F,99.16%
11,N#Cc1cccc(OCC(=O)N(Cc2ccncc2)C2CC2)c1,-1.497%
12,Cc1nc(CO[C@H]2CN(C(=O)c3cccn3C)[C@@H]3COC[C@H]23)cs1.O=C(O)C(F)(F)F,-15.2%
13,COc1c(C2CCCN2c2ncnc3c2CCC3)c(C)nn1C (stereo not given),-10.62%
14,COc1ccc2c(c1)CCN(Cc1cscn1)CC2,-16.58%
15,Cc1cnc(NC(=O)c2ccc(C3CCCN3CC(C)C)s2)s1 (stereo not given),-4.424%
16,CC(C)N1CCC(CNCc2c[nH]nc2C(C)(C)C)C1 (stereo not given),9.105%
17,Cc1nc(C2CCCNC2)cc(N2CCc3nc(N)sc3C2)n1 (stereo not given),-10.94%
18,Cc1cc(N(C)C)nc(N2CCN(C(C)c3nc(C)no3)CC2)n1 (stereo not given),5.095%
19,CN1CCN(CC2CC2)C(=O)c2cnc(N3CCCCC3)nc21,8.561%
20,Cc1nc(C)n(Cc2cccc(NC3CCN(C)C3=O)c2)n1 (stereo not given),-8.315%
21,Cc1ccccc1C(C(=O)NCc1nc(-c2ncccn2)no1)N(C)C (stereo not given),-2.983%
22,Cc1cccc2c1nc1n2[C@@H](CNC(=O)c2ccccn2)COC1,-9.692%
23,Cn1cc(CN2CCO[C@@H]3CN(C4CCCC4)C[C@@H]3C2)cn1.O=C(O)C(F)(F)F.O=C(O)C(F)(F)F,-1.397%
24,Cc1cccc(CN2CC3(CCNCC3)OCC2=O)n1,-5.931%
25,CNC(=O)C1CCCCN1C(=O)c1n[nH]c(=O)c2ccccc12 (stereo not given),98.92%

row,SMILES,Percent Effect
1,COc1ccc(OC)c(CNC(=O)N2CCC(n3cncn3)CC2)c1,67.1%
2,NC(=O)C1CCN(C(=O)NCc2ccccc2Cn2cncn2)CC1,-13.11%
3,CN(C)CCn1c2c(ccc1=O)CC(NC(=O)c1cnccn1)CC2.O=C(O)C(F)(F)F (stereo not given),97.98%
4,Cn1ncnc1-c1ccnc(NCc2ccccn2)n1,-1.94%
5,CC(NC(=O)Nc1cnn(CC(N)=O)c1)c1ccc(Cl)s1 (stereo not given),9.25%
6,COCC1CN(Cc2ccncc2)Cc2nnn(CC3CC3)c21.O=C(O)C(F)(F)F.O=C(O)C(F)(F)F (stereo not given),-5.053%
7,CC(C#N)CNS(=O)(=O)c1ccc(F)c(Br)c1 (stereo not given),-7.227%
8,Cc1cnccc1CN1CC[C@@](C)(O)[C@H](Oc2ccccc2)C1,-3.171%
9,Cn1cc(CN2CCCn3cnc(COCc4ccco4)c3C2)cn1,-8.432%
10,CCc1[nH]c2ccc(CNc3cncc(C(=O)N(C)C)n3)cc2c1C,5.05%
11,CN(CC1(C)COC1)C(=O)c1cc(-c2ccn(C)n2)nc2ccccc12,106.6%
12,O=C(Cn1nc2c(cc1=O)CSCC2)NC(Cc1ccccc1)C(=O)O (stereo not given),28.51%
13,COCCS(=O)(=O)NCc1ccc(N(C)C)c(C)c1,78.12%
14,CNS(=O)(=O)Cc1cccc(CNCc2ccsc2)c1,-11.11%
15,Cc1nn(C)c(N(C)C)c1CNCc1cccc(CN(C)C(C)C)c1,4.552%
16,Cc1ccc(C(C(=O)O)N2CCCN(Cc3ccccn3)CC2)c(F)c1 (stereo not given),-1.838%
17,Cc1ccc2c(c1)C(NC(=O)N(C)C)CC21CCN(C(C)C)CC1.O=C(O)C(F)(F)F (stereo not given),100.3%
18,CNC(=O)c1ccc(C(=O)N2CCCC(n3nc(C)cc3C)C2)cn1 (stereo not given),97.01%
19,Cc1cccc(CN2CCC(c3nnsc3S(C)(=O)=O)CC2)n1,122.9%
20,O=C(NCCN1CCOCC1)c1cc(-c2ccc3c(c2)CCO3)n[nH]1,2.601%
21,COCCO[C@@H]1CCN(C(=O)c2ccc[nH]2)[C@H]1Cc1cnn(C)c1,-18.74%
22,Cc1cc(N[C@H](CO)c2ccccc2)n2nc(C)cc2n1,1.495%
23,CC(C)CN1CC[C@@H]2[C@@H]1CCN2C(=O)N1CCCC1.O=C(O)C(F)(F)F,-1.369%
24,COc1ccccc1C(=O)NCc1n[nH]c(C)n1,3.11%
25,CCn1cnnc1CNC(=O)Cc1ccc2c(c1)OCCO2,101.5%

row,SMILES,Percent Effect
1,COCCN1CCC(C(=O)N(C)Cc2c[nH]c3ccc(C)cc23)C1 (stereo not given),-13.06%
2,Cc1nc(CN2CCCC2C(=O)OCc2ccccc2)oc1C (stereo not given),2.818%
3,CC(SCC(=O)NCCC#N)c1ccc(Cl)cc1 (stereo not given),5.18%
4,Cc1ccc(CN(C)Cc2ncc(C(C)(C)C)o2)o1,106.2%
5,Cc1cc(C(=O)N2CCCC(C)C2)ccc1NCc1nc(C(C)C)no1 (stereo not given),111.7%
6,CC(=O)N1CCC(NC(=O)c2ccccc2-n2cnnn2)CC1,3.237%
7,COCc1nc(CNc2cccc(-c3nc(C)c(C)o3)c2)cs1,-0.1423%
8,Cc1nc(NCc2nccn2C)cc(C2COCCN2)n1 (stereo not given),145.4%
9,CC(=O)N1CCN([C@@H]2CN(C(=O)c3ccccc3C)C[C@H]2O)CC1,166%
10,CCC(CCO)NS(=O)(=O)c1ccc(Br)cn1 (stereo not given),-13.92%
11,CC(=O)Nc1ccc(CN2CCOC2=O)cc1,-1.092%
12,Cc1cc(NC(=O)NCCc2cscn2)nn1C,-10.8%
13,O=C(O)c1ccccc1-c1c(-c2ccccc2)ncn1C[C@H]1CCCN1,-12.22%
14,Cn1ccnc1COc1ccc(NC(=O)CCC2CCCO2)cc1 (stereo not given),7.737%
15,N#CC(NC(=O)CC1CCSCC1)c1cnn(-c2ccccc2)c1 (stereo not given),-2.178%
16,CC(C)(C)c1ncc(C(=O)NCCNC(=O)c2ccco2)s1,107.2%
17,CC(O)CN1CCC(CNCc2cccc(OC(C)C)c2)CC1 (stereo not given),-7.306%
18,CNc1cc2c(nn1)CCN(C(=O)c1coc(Br)c1)C2,117.2%
19,CC(NC(=O)Cn1cc(C(N)=O)c(-c2ccccc2)n1)C1CC1 (stereo not given),6.248%
20,O=C(O)C(F)(F)F.c1cnc(N2CCO[C@H]3[C@H](OCC4CCOCC4)CC[C@@H]32)nc1,109.2%
21,O=C(O)C(F)(F)F.O=C(O)C(F)(F)F.c1cc(CN2CCC3(CC2)CC(N2CCCC2)CO3)co1 (stereo not given),-12.83%
22,COc1ccc(NC(=O)c2cccc(CN3CCCC3C)c2)cc1OC (stereo not given),8.38%
23,CC(C)C1CN(S(=O)(=O)N(C)C)CCCN1Cc1ccc(F)cc1 (stereo not given),3.4%
24,CNS(=O)(=O)CCn1cc(-c2ccc(OC)c(OC)c2)nn1,-29.27%
25,Cc1noc([C@@H]2C[C@H](NC(=O)Nc3ccccc3)CN2C)n1,1.901%

row,SMILES,Percent Effect
1,Cc1nc2ccc(S(=O)(=O)Nc3c(C)nn(CC(=O)O)c3C)cc2s1,96.05%
2,CCc1nc(CN2CCOC(CN(CC)c3cccnn3)C2)cs1 (stereo not given),0.2652%
3,Cn1cnc(S(=O)(=O)Nc2cc(C(N)=O)ccc2Cl)c1,-10.15%
4,Cc1cc(F)ccc1CNCCn1cccn1,-2.042%
5,O=C(C1CC1)N1CCN(Cc2coc(-c3ccc(Cl)cc3)n2)CC1,3.08%
6,CC(C)N1CCCn2nc(C(=O)NCCc3c[nH]cn3)cc2C1,-16.95%
7,Cc1cc(-c2ccc(C(=O)O)cc2)nc(C2CCN(C(C)C)CC2)n1,108.9%
8,COc1ccc(C)cc1CCNS(=O)(=O)c1ccc2c(c1)CCC(=O)N2,-14.2%
9,Cc1noc(C)c1CN1CCC2(CC1)CN(c1ccccn1)CCO2.O=C(O)C(F)(F)F.O=C(O)C(F)(F)F,-6.126%
10,COc1cccc(C(=O)N2C[C@@H](C(=O)O)[C@H](c3ccccc3C)C2)c1,-3.21%
11,O=S(=O)(CC1CCCCC1)NCc1ccc(O)nc1,-3.814%
12,Cc1ccc(C(=O)N2CCc3ncnc(C)c3CC2)o1,-4.866%
13,O=C(C1CC=CC1)N1CCC2(CCN(Cc3cccc(F)c3)CC2)C1,0.9808%
14,CC1CCCN(CCNC(=O)c2ccn(-c3ccc(F)cc3)n2)C1 (stereo not given),89.11%
15,CCN(Cc1ccoc1)C(=O)Nc1ccccc1CN1CCOCC1,2.801%
16,CCCN1CCCn2nc(CNC(=O)CCc3scnc3C)cc2C1,1.883%
17,O=C1NCC(C(=O)Nc2ncc(Cc3cccc(F)c3)s2)N1 (stereo not given),100.2%
18,Cc1ccc(C2(CN3CCN(Cc4cnc(C)n4C)CC3)CC2)cc1.Cl,125%
19,FC(F)(F)c1ccc(CNC[C@H]2COCc3nc4cccnc4n32)cc1,-6.835%
20,CC(C)NC(=O)NCc1cc(-c2ccco2)n(CC(F)(F)F)n1,112.4%
21,Cc1nnc([C@]23COC[C@H]2CN(Cc2cccs2)C3)o1.O=C(O)C(F)(F)F,0.3646%
22,c1cc(N2CCCCC2)ccc1-c1noc(CN2CCOCC2)n1,101.7%
23,Cn1nc(CN2CCCCC2)c2c1CN(Cc1ccoc1)C2.O=C(O)C(F)(F)F.O=C(O)C(F)(F)F,-5.276%
24,Fc1ccc(OCc2noc(CN3CCc4cncnc4C3)n2)cc1,-13.93%
25,CCc1nc(CN(C)C(=O)C2CCC(=O)N(CC3CCCCC3)C2)no1 (stereo not given),-15.94%
